# Screens (PubChem)
# PAX8 reporter: inhibitors of PAX8-driven TPO luciferase reporter, primary screen, RMG-I cells, single concentration; SteadyGlo, 24 h; inhibition, % at 12.6 µM; actives 1.2% (n = 360,000);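 active = mean replicate inhibition at least 60% with every replicate also reaching 60%; inconclusive = only one of the two criteria is met; inactive = mean below 60% and not all replicates reaching 60%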;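 note: luciferase light reporting Pax8 driven TPO promoter activity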
# EWS-Fli block: EWS/Fli-driven NR0B1 reporter inhibitors, primary screen, A673 cells, NR0B1 luciferase, luminescence, MLPCN library | viability-normalised | inhibition, % at 12.6 µM | actives 0.67% (n = 350,000) | AID 651661, 2012;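 active = mean inhibition of at least 50% after viability correction, with every replicate also passing that limit; inconclusive = mean reaches 50% but only one of two replicates passes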;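 note: firefly luciferase signal divided by Alamar Blue viability fluorescence both relative to DMSO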
# Shn3 3UTR inh: reduction of Shn3 3'UTR firefly luciferase signal, primary screen, Schnurri-3 inhibitor project, cell-based, Clone20 osteoblasts, set 2; AID 588674, 2011; actives 0.52% (n = 360,000); Clone20 osteoblast Shn3 3'UTR firefly luciferase, 24 h; inhibition, % at 12.5 µM;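 active = mean inhibition of at least 75% with every replicate also reaching 75%; inconclusive = mean inhibition at least 75% but some replicate below; inactive = mean inhibition below 75%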
# LGR2 inh: inhibitors of bursicon-induced LGR2 CRE-luciferase signal, primary screen, cell-based, HEK293, CRE-luciferase reporter, bursicon stimulation; inhibition, % at 9.99 µM; AID 720647, 2013; bursicon-stimulated, 4 h; actives 0.35% (n = 380,000);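 active = drop in luminescence signal, shown as inhibition above about 50% in the replicate tests, limit read from the data, passing the limit was not always enough; inconclusive = probably only some replicates passing the limit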;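 note: agonist challenge used bursicon conditioned medium at about half maximal strength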
# TRPM1 prom inh: inhibitors of MITF-dependent TRPM1 promoter reporter, primary screen, cell-based, SK-MEL-5, single point, luciferase; inhibition, % at 12.5 µM; actives 0.83% (n = 330,000); SK-MEL-5 TRPM1 promoter luciferase, 24 h;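 active = mean inhibition across replicates of 60% or more, whatever share of single replicates reaches that level; inconclusive = some that reach 60%, reason not given; inactive = mean inhibition across replicates below 60%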
# LMP1 NFkB inh: EBV LMP1-driven NF-kappaB luciferase reporter inhibitors, primary screen, cell-based, luminescence, single point; inhibition, % at 12.5 µM; LMP1-induced NF-kappaB luciferase reporter cells; actives 0.69% (n = 350,000); in the data active = inhibition above about 41%; inconclusive = no clear call, values can overlap the other calls
# A number is an active result; – = inactive; ? = inconclusive; · = no result given; ! = a repeat was not active. This is a sample that favours compounds with a hit; in the whole collection about 2.2% have one here.
SMILES,PAX8 reporter,EWS-Fli block,Shn3 3UTR inh,LGR2 inh,TRPM1 prom inh,LMP1 NFkB inh
c1ccc2c3c([nH]c2c1)C(C1CCCCC1)N(Cc1ncc[nH]1)CC3 (stereo unspecified),–,·,–,–,–,73
C/C=C/c1ccc(C2[C@@H]3CN(S(=O)(=O)c4ccccc4C)C[C@H]2N3)cc1 (stereo partly specified),–,–,·,–,·,·
Nc1ccc(-c2nc3cc(N)ccc3o2)cc1,–,–,–,–,–,–
O=C1Nc2cc(C(=O)NCCN3CCCCCC3)ccc2S/C1=C/c1ccccc1F,–,73.3,–,–,·,–
CNC(=O)C[C@@H]1CC[C@@H]2[C@@H](COc3ccc(NC(=O)Nc4c(C)noc4C)cc3C(=O)N2C)O1,–,–,·,–,·,·
C[C@H]1CCCCO[C@@H](CN(C)C(=O)C2CCCCC2)[C@@H](C)CN([C@@H](C)CO)C(=O)c2cc(NC(=O)Cc3ccccc3)ccc2O1,–,–,·,–,·,·
CC1=C(C(=O)Nc2cccnc2)C(c2cccnc2)n2nc(-c3cccs3)nc2N1 (stereo unspecified),·,·,–,·,–,–
Cc1ccc(N(C)C)cc1,·,–,·,–,·,·
COc1ccc(OC)c2c1C(=O)c1ccccc1C2=O,–,·,·,·,·,·
CN1CCN(c2ccc(NC(=O)c3ccco3)cc2Cl)CC1,–,–,–,–,–,60
COc1ccc(C(=O)C[n+]2cc(-c3ccc(OC)cc3)n3c2CCCC3)cc1,72!,–,–,–,–,–
O=C(C[C@@H]1CC[C@H]2[C@@H](COC[C@H](O)CN2C(=O)Cc2ccccc2)O1)NC1CCCC1,–,–,·,–,·,·
C[C@H](CO)N1C[C@H](C)[C@H](CN(C)C(=O)c2ccncc2)Oc2ncc(C#CC3CC3)cc2C1=O,·,–,·,–,·,·
CCOc1ccc(C(=O)NC(=S)Nc2cccc(S(=O)(=O)NC3=NCCC3)c2)cc1,–,59,–,–,–,–
Cc1ccc(-c2nnc3c(C(F)(F)F)nc4ccccc4n23)cc1,·,·,–,–,–,–
CC(=O)Nc1cccc(-c2cnc(N)c(C(=O)c3cccnc3)n2)c1,·,·,–,·,–,49.4
CC(=O)NC(c1ccc2ccccc2c1)c1ccc2cccnc2c1O (stereo unspecified),92.7,–,85.3,–,–,48.9
C=CCOc1ccccc1CN(C(=O)CCl)c1ccc2c(c1)OCO2,121,59,–,–,–,–
Clc1ccc(-n2ncc3c(N4CCCC4)ncnc32)cc1,·,·,–,72.5,–,51.7
CCCC#Cc1ccc2c(c1)O[C@@H](CN(C)S(=O)(=O)c1cccc(OC)c1)[C@@H](C)CN([C@H](C)CO)S2(=O)=O,–,–,·,–,·,·
O=C(N1CCOCC1)N1CCN(S(=O)(=O)c2ccc(Cl)cc2)C1,–,–,–,–,–,44
CS(=O)(=O)c1ccc(Sc2nc3ccccc3s2)c([N+](=O)[O-])c1,·,·,95,·,–,56
CCc1ccccc1NC(=O)CN(C)C(=O)Cn1ncc(Cl)c(Cl)c1=O,68,63,–,·,89,71
Cc1c(P(=S)(c2ccccc2)c2ccccc2)[n+]2ccccc2n1C/C=C/c1ccccc1,101,–,–,–,·,·
Cc1ccc2nc(-c3ccc(NC(=S)NC(=O)C(C)C)cc3)sc2c1,·,–,–,·,–,–
SMILES,PAX8 reporter,EWS-Fli block,Shn3 3UTR inh,LGR2 inh,TRPM1 prom inh,LMP1 NFkB inh
CCC(=O)N1CC2(C1)[C@@H](c1ccccc1)[C@@H](CO)N2Cc1cc(F)ccc1F,·,–,·,–,·,·
Cn1c2c(c(=O)[nH]c1=O)C(c1cccc(O)c1)C1=C(N2)c2ccccc2C1=O (stereo unspecified),–,–,–,–,–,46.6
N#Cc1ccc(-c2ccc(C3[C@@H]4CN(C(=O)Nc5ccc(C(F)(F)F)cc5)C[C@H]3N4)cc2)cc1 (stereo partly specified),–,–,·,–,·,·
C[C@H]1CN([C@@H](C)CO)C(=O)Cc2cc(NS(=O)(=O)c3ccccc3)ccc2O[C@H]1CN(C)Cc1ccc(-c2ccccc2)cc1,–,–,·,–,·,·
COc1ccc(-c2cnc3c(c2)C(=O)N([C@@H](C)CO)C[C@@H](C)[C@H](CN(C)C(=O)C2CC2)O3)cc1,·,–,·,–,·,·
CCS(=O)(=O)N1Cc2ccccc2CC1C(=O)Nc1nnc(SCc2c(Cl)cccc2Cl)s1 (stereo unspecified),113,–,–,–,–,–
COc1cc(O)c2c(c1)oc(=O)c1c3cc(O)c(O)cc3oc21,–,56,·,·,·,·
Cc1ccc(S(=O)(=O)N(C)C[C@H]2Oc3ncc(-c4ccncc4)cc3C(=O)N([C@H](C)CO)C[C@H]2C)cc1,·,–,·,–,·,·
CN(Cc1ccc(OC(F)F)cc1)C(=O)c1cccc(S(=O)(=O)N2CCN(Cc3ccccc3)CC2)c1,–,–,89.4,–,–,–
CC(C)NC(=O)N(C)C[C@H]1Oc2ccc(NC(=O)c3ccncc3)cc2CC(=O)N([C@H](C)CO)C[C@H]1C,–,–,·,–,·,·
Cc1cccc(C(=O)NCN2CCN(c3ccccc3C#N)CC2)c1,–,–,–,–,–,82
COc1ccc(NC(=O)c2nc(S(=O)(=O)Cc3cccc(C)c3)ncc2Cl)c(OC)c1,–,·,97,–,–,–
C[C@@H]1CN([C@@H](C)CO)C(=O)c2cc(-c3cccnc3)cnc2O[C@@H]1CN(C)C(=O)Nc1ccc2c(c1)OCO2,·,–,·,–,·,·
C[C@@H]1CN([C@@H](C)CO)C(=O)c2cc(-c3ccc(C(=O)N(C)C)cc3)cnc2O[C@H]1CN(C)C(=O)CN(C)C,·,–,·,–,·,·
C[C@H]1CN([C@@H](C)CO)C(=O)Cc2cc(NC(=O)Nc3ccc4c(c3)OCO4)ccc2O[C@H]1CN(C)CC1CCCCC1,–,–,·,–,·,·
Oc1ccc(CN2CCc3ccccc3C2)c2cccnc12,·,·,84,·,71,82
Cc1ccc(C(=O)O/N=C(\N)c2nonc2N)cc1,–,–,–,78,–,–
O=C1/C(=C/c2ccc(N3CCOCC3)o2)SC(=Nc2ccccc2)N1CCc1c[nH]c2ccccc12,·,·,97,·,–,–
C[C@@H]1CN([C@H](C)CO)C(=O)Cc2cc(NS(=O)(=O)c3ccccc3)ccc2O[C@@H]1CN(C)CC1CC1,–,–,·,–,·,·
Cc1ccc(S(=O)(=O)N2CCC[C@H]2C(=O)Nc2ccccc2C)cc1,–,–,–,–,–,70
C[C@@H]1CCCCO[C@@H](CN(C)C(=O)Cc2ccccc2)[C@@H](C)CN([C@@H](C)CO)C(=O)c2cc(NC(=O)Nc3ccc(C(F)(F)F)cc3)ccc2O1,79,–,·,–,·,·
Cc1ccc(S(=O)(=O)N(C)C[C@@H]2OCCCC[C@H](C)Oc3ccc(NS(=O)(=O)c4ccc(F)cc4)cc3C(=O)N([C@H](C)CO)C[C@H]2C)cc1,87,–,·,–,·,·
